The list is not random: actives were taken first. Their share in the collection is about 11%.
12-hLO inh: blocks human 12-lipoxygenase activity; Potency, µM (titrated, usually from 57.1 µM), without a hit: at the highest dose activity change, negative = inhibition, usual class: inhibitors; 150,000 compounds, 0.12% hits; purified 12-hLO, xylenol orange hydroperoxide absorbance; P18054; also: potency is read from the fitted curve at half-maximal effect; nearly all actives have a fitted effect of over 55% in size
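Hydroperoxide formation by human 12-lipoxygenase from 40 uM arachidonic acid was followed colorimetrically via ferric-xylenol orange complex, using the 573/405 nm absorbance ratio. Enzyme concentration was 150 nM, with 30 min reaction at room temperature.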
IMPase Li inh: IMPase inhibition in cells with lithium potentiation; CHO-M1 cells, IP1 TR-FRET (IP-One), carbachol + lithium; AID 1457; Potency, µM (doses to about 59.4 µM), without a hit: top-dose activity, negative = IMPase inhibition, hits mostly inhibitors; 210,000 compounds, 0.35% hits;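 also: IP1 builds up when IMPase is blocked and the TR-FRET signal falls; potency is read from the fitted curve at half-maximal effect; plate controls were basal vehicle for no effect and high inhibitor control for full effect; nearly all actives have a fitted effect of over 50% in size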
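Steps: plate 2000 CHO-M1 cells per well and culture 16–30 h; add compound and lithium; incubate 30 min, 37C; add d2-IP1 tracer and Eu cryptate anti-IP1 antibody in lysis buffer; read after 10 min at room temperature.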
PNC inhibitor: perinucleolar compartment assembly inhibition | PC3M PTB-GFP, PNC prevalence imaging, 16 h; hits give low values | activity change (PNC), negative = inhibition, % at 10 µM | 140,000 compounds, 3.1% hits;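 active = readout at or below -70, meaning at least 70% loss of cells showing the perinucleolar compartment, a nuclear body marking cancer cells; inconclusive = readout between -30 and a set limit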;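 also: plate controls were DMSO wells for no effect and camptothecin positive control wells for full effect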
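Read-out is percentage of cells bearing a perinucleolar compartment, from automated 20x imaging of fixed, Hoechst-stained PC3M PTB-GFP cells. Cells were seeded 4 h, then exposed 16 h to compound (23 nl of library stock) in duplicate plates.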
IMPase cell inh: membrane-permeable compound that blocks inositol monophosphatase | inhibition (IP1 accumulation), % at 46.1 µM | P97697 | 120,000 tested, under 10 active | CHO-M1 cells, IP1 accumulation, HTRF TR-FRET ratio; active = well fitted curve in the direction sought with a large enough effect in the signal ratio, not every such curve was filed as active; inconclusive = small, poorly fitted or top-dose-only effect, or a change in a side signal; inactive = no such curve, though single readings can be large or run the other way; the % refers to the signal ratio;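 also: cells stimulated with carbachol in lithium chloride buffer; plate controls were DMSO basal wells for no effect and reference inhibitor wells for full effect; higher means more IMPase inhibition seen as more IP1 and lower FRET ratio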
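Measured: the HTRF emission ratio (665/620 nm) plus the 620 nm donor channel, each fitted to the Hill equation to give AC50. Cells were CHO-M1 given compounds up to 46 uM and a 30 min carbachol stimulation at 37C.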
HPGD inh: HPGD (human) dehydrogenase inhibition. P15428. purified HPGD, NADH fluorescence kinetic, PGE2 substrate. Potency, µM, for inactives: at the highest dose activity change, negative = inhibition, hits mostly inhibitors. 150,000 compounds, 4.3% hits. AID 894; active = well fitted inhibition curve with a large enough effect, not every such curve was filed as active; inconclusive = small, poorly fitted or top-dose-only effect, or another doubt; inactive = no such curve, though single readings can be large or run the other way; also: potency is read from the fitted curve at half-maximal effect
Target sequence (P15428 whole entry, looked up): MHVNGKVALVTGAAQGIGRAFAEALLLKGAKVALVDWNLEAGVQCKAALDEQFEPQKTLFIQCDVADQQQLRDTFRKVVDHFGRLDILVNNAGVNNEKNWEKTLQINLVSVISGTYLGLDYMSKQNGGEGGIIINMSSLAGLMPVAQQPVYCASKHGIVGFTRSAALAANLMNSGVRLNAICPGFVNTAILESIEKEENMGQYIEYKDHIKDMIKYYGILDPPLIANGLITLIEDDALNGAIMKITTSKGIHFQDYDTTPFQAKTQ
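NADH formation kinetics: reaction with 30 uM PGE2 and 1 mM NAD+ (final), 20 nM enzyme, Tris-HCl pH 8 with Tween 20, after 15 min compound preincubation at room temperature. Fluorescence change, last versus first of five reads.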
ALDH1A1 inh: ALDH1A1 (human) enzyme inhibition; P00352; Purified ALDH1A1, NADH fluorescence, propionaldehyde substrate; Potency, µM (highest dose often 75.3 µM), for the others: at the highest dose activity, negative = inhibition, actives largely listed as inhibitors; 220,000 compounds, 7.3% hits; active = well fitted inhibition curve with a large enough effect, not every such curve was filed as active; inconclusive = small, poorly fitted or top-dose-only effect, or another doubt; inactive = no such curve, though single readings can be large or run the other way;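 also: potency is read from the fitted curve at half-maximal effect; plate controls were no enzyme wells and a reference inhibitor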
Target sequence (P00352 whole entry, looked up): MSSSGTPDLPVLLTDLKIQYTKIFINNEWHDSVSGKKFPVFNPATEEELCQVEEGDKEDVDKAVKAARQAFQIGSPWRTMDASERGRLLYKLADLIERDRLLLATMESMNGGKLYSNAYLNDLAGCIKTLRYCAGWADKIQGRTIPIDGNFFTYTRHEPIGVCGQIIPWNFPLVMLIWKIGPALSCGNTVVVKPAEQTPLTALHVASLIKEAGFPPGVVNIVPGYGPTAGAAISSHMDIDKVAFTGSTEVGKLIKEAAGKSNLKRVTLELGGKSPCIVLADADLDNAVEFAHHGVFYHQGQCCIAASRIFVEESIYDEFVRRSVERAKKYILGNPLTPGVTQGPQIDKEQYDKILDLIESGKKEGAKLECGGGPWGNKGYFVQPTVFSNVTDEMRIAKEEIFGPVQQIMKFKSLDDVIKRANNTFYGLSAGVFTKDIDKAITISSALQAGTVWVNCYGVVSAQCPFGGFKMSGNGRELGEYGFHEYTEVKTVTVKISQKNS
* hit, by the source's call; ? = inconclusive; nt = not tested or not shown; [ ] = remark or other dose. Unless noted, calls follow the shape of the dose curve; as a rule, active = well fitted curve in the direction sought with a large enough effect; inconclusive = small, poorly fitted or top-dose-only effect, or another doubt; inactive = no such curve, though single readings can be large; an effect the other way counts as inactive or inconclusive. Unless noted, % is scaled to controls: 0 for no effect and ±100 for the full control effect.

SMILES | 12-hLO inh | IMPase Li inh | PNC inhibitor | IMPase cell inh | HPGD inh | ALDH1A1 inh
CCOCCSc1nc2c(c(=O)[nH]c(=O)n2C)n1CCCc1ccccc1 | -2% | 0%[38.3 µM] | -25 | 0 | -17% | -2%
CC(C)(C)c1nc(SCC(=O)NCc2ccco2)c2ccccc2n1 | -2% | -8%[38.3 µM] | 26 | -21 | -18% | ?
CCNCC(=O)N1c2ccccc2CCc2ccc(NC(C)=O)cc21 | 5% | 12% | -105* | -2 | -11% | -3%
O=C1CC(NNc2ccccc2)C(=O)N1c1ccccc1 (stereo not given) | -10% | 3% | 12 | nt | -10% | 18µM*
CCOC(=O)c1ccc(-c2c(C(=O)OCC)oc3cc(O)c(CC)cc3c2=O)o1 | -8% | 37%[38.3 µM] | 2 | 10 | -17% | 10µM*
Cc1ccccc1NC(=O)/C(C#N)=C\c1cccnc1 | -3% | 5% | -82* | 22 | 0% | 4%
Cc1ccc(-c2nc3cnccn3c2Nc2ccc3c(c2)OCCO3)o1 | -4% | 43%[38.3 µM] | ? | 15 | -23% | 13µM*
O=C(Cc1ccccc1)NCCC1=CCCCC1 | -1% | 0% | 41 | nt | ? | -8%
Cc1cc(NS(=O)(=O)c2ccc(NC(=O)/C=C/c3ccc(C)o3)cc2)nc(C)n1 | nt | nt | nt | nt | nt | 3.5µM*
COC(=O)C(c1ccc(OC)c(OC)c1)C1c2ccccc2C=C(C)N1C(=O)OC (stereo not given) | nt | 8% | nt | nt | -9% | -5%
COc1ccccc1-n1c(-c2cc(-c3ccc(F)cc3)n[nH]2)n[nH]c1=S | nt | 1% | nt | nt | nt | 32µM*
O=C1COc2ccc(C(=O)c3ccccc3C(=O)O)cc2N1 | 2% | -6% | 26 | nt | -1% | -3%
CC1CN(C(=O)c2ccc(C(=O)c3ccccc3)cc2)CC(C)O1 (stereo not given) | 3% | -8%[38.3 µM] | -15 | 1 | 14µM* | ?
Cc1c(C(=O)COC(C)(C)C)[nH]c2ccccc12 | 2% | 1% | ? | 12 | 4.5µM* | 6.3µM*
N#C/C=C1/NC(=O)c2ccccc2S1 | -2% | 0%[38.3 µM] | 24 | 1 | 2.2µM* | 3%
CCCNS(=O)(=O)c1ccc(OCC(=O)NCCC2=CCCCC2)cc1 | 1% | 17%[38.3 µM] | -22 | 3 | 1% | 11µM*
COc1ccccc1/C=C/C1(C(=O)NC2CCCC2)CC(=O)N1c1ccc(C)cc1 (stereo not given) | -2% | 16% | ? | 5 | -8% | ?
COc1cccc(-c2nnc3sc(-c4cccs4)nn23)c1 | 9% | ? | ? | 7 | -24% | 2%
CCC(Oc1ccccc1)C(=O)Nc1ccccn1 (stereo not given) | -9% | 13%[38.3 µM] | 20 | -9 | -13% | 2.8µM*
O=[N+]([O-])c1ccc2nc(-c3ccccc3)oc2c1 | nt | -17% | nt | nt | nt | ?
CCN(CC)CCCC(C)n1c(-c2ccccc2)nc2c(N(CCOC)CCOC)nc(C)nc21 (stereo not given) | 0% | 29% | nt | nt | ? | ?
CC(C)C[C@@H](CC(=O)N[C@H](CC(=O)N[C@@H]1CCCC[C@H]1C(=O)N[C@H](CC(=O)N[C@@H](CCC(=O)O)CC(=O)O)Cc1ccccc1)C(C)C)NC(=O)[C@@H]1CCCC[C@H]1N | -5% | -4% | nt | nt | 0% | -6%
Cc1ccc(S(=O)(=O)N2CCCC(C(=O)NC3=NCCS3)C2)cc1 (stereo not given) | -4% | -6% | -103* | 7 | 2% | 16%
CCOc1ccc(NC2=C(Cl)C(=O)N(Cc3ccccc3)C2=O)cc1 | -26% | nt | -9 | 8 | nt | 13%
Cc1ccc(-c2nnc3sc(CCc4ccccc4)nn23)cc1 | -3% | 43%[38.3 µM] | -19 | 3 | 14µM* | 3.5µM*
SMILES | 12-hLO inh | IMPase Li inh | PNC inhibitor | IMPase cell inh | HPGD inh | ALDH1A1 inh
O=S(=O)(NC1CCCC1)c1ccc(S(=O)(=O)N2CCc3ccccc32)cc1 | -6% | 22% | 3 | 7 | -1% | 32µM*
COC(=O)c1ccccc1NC(=S)NC(=O)COc1ccccc1 | -2% | -8% | 9 | -4 | -15% | ?
CC(=O)c1ccc(NC(=O)c2cccs2)cc1 | 5% | -8%[38.3 µM] | -111* | 10 | -26% | -15%
CC(C)C(NC(=O)CSc1ccc(Cl)cc1)C(C)C | 4% | 3%[38.3 µM] | -83* | 2 | 13µM* | -1%
CCC(=O)Oc1oc(-c2ccccc2)nc1C=Nc1ccccc1OC | -4% | 43%[38.3 µM] | 2 | -4 | ? | ?
CCOc1ccc(NC(=S)Nc2ccc3nsnc3c2)cc1 | -25% | -5% | 1 | nt | 28µM* | 3.5µM*
Cc1ccc(N2CCN(C(=O)c3ccc(Nc4nc5ccccc5n5nnnc45)cc3)CC2)c(C)c1 | nt | nt | nt | 6 | nt | nt
CC[C@H](C)[C@@H](NC(=O)O[C@H]1C(=O)c2ccc(OC)cc2O[C@@H]1c1ccc2c(c1)OCO2)C(=O)OC | nt | 10% | nt | nt | 0% | 2%
Nc1nc(SCC(=O)Nc2ccccc2Sc2ccccc2)n[nH]1 | 0% | 0%[38.3 µM] | -111* | -10 | -17% | ?
CC(=O)c1cccc(NS(=O)(=O)c2cccc(C(=O)O)c2)c1 | -2% | nt | nt | nt | -9% | -2%
CSc1ccccc1C(=O)Nc1cccc(N(C)S(C)(=O)=O)c1 | -4% | 26%[38.3 µM] | ? | 14 | -2% | ?
COc1ccc(OC)c(-c2cc(C3CCN(c4ncccc4[N+](=O)[O-])CC3)[nH]n2)c1 | -26% | 16%[38.3 µM] | 30 | 7 | 14µM* | ?
CC(=O)NC1C(OC2OC(CC(O)C3OC([N+]4=CCC(=O)NC4=O)C(O)C3O)C(O)C(O)C2NC(=O)/C=C/CCCCCCCCC(C)C)OC(CO)C(O)C1O (stereo not given) | nt | 21% | nt | nt | nt | -6%
CC(C)N(Cc1nnc(-c2ccccc2Cl)o1)C(=O)c1cccc(C#N)c1 | -3% | 0%[38.3 µM] | 20 | 8 | -1% | 6.3µM*
COC1=C(Nc2ccc(O)cc2)C(=O)c2ccccc2C1=O | -6% | 40% | 27 | nt | 28µM* | 18µM*
C=CCN1C(=O)/C(=c2\sc3nc(=O)c(Cc4ccc(OC)c(OC)c4)nn3c2=O)c2ccccc21 | nt | nt | nt | nt | nt | 3.2µM*
COc1ccccc1C(=O)NC1(C(F)(F)F)C(=O)Nc2c1c(=O)[nH]c(=O)n2-c1ccccc1 (stereo not given) | nt | nt | nt | 1 | nt | nt
CC1=C(C(=O)O)N2C(=O)[C@@H](NC(=O)[C@@H](N)C3=CCC=CC3)[C@@H]2SC1 | -3% | nt | nt | 2 | nt | nt
COc1ccc(C(=O)NC(=S)Nc2cc(C)ccn2)cc1[N+](=O)[O-] | -1% | 4% | ? | nt | -9% | 0.32µM*
Clc1ccc2c(N3CCC(CCC4CCN(c5ncnc6cc(Cl)ccc56)CC4)CC3)ncnc2c1 | 2%[11.4 µM] | 7% | nt | nt | -4% | -6%[13.5 µM]
CC1Cc2ccccc2N1C(=O)c1ccc(N2CCCC2)c([N+](=O)[O-])c1 (stereo not given) | 0% | 16% | -6 | -9 | -20% | 13µM*
O=C(CSc1nnc(-c2cccnc2)n1-c1ccccc1)Nc1ccccc1 | 6% | 2% | -100* | -9 | -15% | 1%
CCN(CC)S(=O)(=O)c1ccc(N2CCOCC2)c(NC(=O)Cc2ccc(Cl)cc2)c1 | -2% | nt | 18 | 3 | nt | 25µM*
Cc1noc(C)c1C(=O)N1CCC2(CCCN(c3ccccc3)C2)CC1 | -5% | 6% | nt | nt | -6% | -6%
COC(=O)c1ccc(C(NC(=O)OCc2ccccc2)/C(=C/[C@@H](C)C(=O)NCc2cc(C)on2)c2cccnc2)cc1 (stereo not given in full) | 3% | 0% | nt | nt | -6% | 1%

High-throughput results from PubChem BioAssay.
